Compound activity from PubChem BioAssay.
Pf growth 48h – inhibits P. falciparum growth in the first generation, 48 h; P. falciparum luciferase growth in erythrocytes, 48 h; Potency, µM (top dose mostly 28.7 µM), without a hit: at the top dose activity change, negative = inhibition, hits mostly inhibitors; hit rate 5.9% among 310,000; note: potency is the fitted concentration of half-maximal effect; % is set by controls: 0 for no effect and ±100 for the full control effect
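Read-out is firefly luciferase luminescence from an integrated reporter in P. falciparum, so falling signal marks reduced parasite growth. Infected erythrocytes were at 2% hematocrit and 0.1% parasitemia (final) in Albumax-supplemented RPMI 1640.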
Shiga toxin inh – Shiga toxin inhibition. Vero cells, Shiga toxin protein synthesis inhibition reporter. inhibition, % at 38.7 µM. hit rate 9.2% among 290,000. AID 2315; in the data active = inhibition mostly above about 28%, no sharp cut-off; inactive = mostly below about 43%; note: 0% is about no effect
FBPA Giardia inh – Giardia lamblia aldolase inhibition; A8B2U2; purified Giardia FBPA; Potency, µM (highest dose often 59.6 µM), inactives show at the top dose activity, negative = inhibition, most hits filed as inhibitors; hit rate 0.71% among 290,000; note: potency is the fitted concentration of half-maximal effect; % is set by controls: 0 for no effect and ±100 for the full control effect; nearly all actives have a fitted effect of over 55% in size
Target sequence (A8B2U2 whole entry, looked up): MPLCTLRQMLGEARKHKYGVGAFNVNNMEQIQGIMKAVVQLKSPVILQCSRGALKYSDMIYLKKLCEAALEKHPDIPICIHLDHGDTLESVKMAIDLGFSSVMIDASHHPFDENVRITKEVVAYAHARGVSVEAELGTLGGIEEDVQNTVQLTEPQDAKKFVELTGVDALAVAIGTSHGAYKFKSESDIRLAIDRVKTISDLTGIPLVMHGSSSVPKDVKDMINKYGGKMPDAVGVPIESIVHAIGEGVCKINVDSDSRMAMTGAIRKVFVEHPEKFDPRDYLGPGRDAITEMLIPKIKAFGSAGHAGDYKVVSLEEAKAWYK
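Giardia FBPA (40 nM reagent) was preincubated 10 min at RT with compound (up to 57.5 uM final), then substrate plus GAPDH/TPI/NAD/arsenate coupling system with diaphorase/resazurin was added; resorufin fluorescence (525/598 nm) was read after 20 min.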
CHX counter – counter-screen for Shiga toxin inhibitors: cycloheximide protein synthesis inhibition; cell reporter, cycloheximide protein synthesis inhibition counterscreen; max response, %; hit rate 12% among 300,000; AID 2314; in the data active = max response mostly above about 13%, no sharp cut-off; inactive = mostly below about 14%; note: read at 38.3 µM for the half of the compounds with a filed dose; 0% is about no effect
Pf growth 96h – P. falciparum growth inhibition at 96 hour, primary screen for plastid delayed-death inhibitors; Potency, µM (titrated, usually from 28.7 µM), for the others: at the highest dose activity change, negative = inhibition, most hits filed as inhibitors; hit rate 6.9% among 320,000; P. falciparum luciferase reporter growth, 96 h; note: potency is the fitted concentration of half-maximal effect; % is set by controls: 0 for no effect and ±100 for the full control effect
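Luminescence readout: decreased luciferase signal marks inhibited growth of reporter-expressing P. falciparum in infected red cells (2% hematocrit, 0.05% parasitemia final), exposed to compound two generations (96 h, 37 C, 5% CO2).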
NS1 function inh – influenza NS1 inhibition; Potency, µM (series often up to 46.1 µM), without a hit: at the top dose activity, positive = more growth; hit rate 0.4% among 270,000; calls by dose curve; note: potency is the fitted concentration of half-maximal effect; actives are rising curves; nearly all actives have a fitted effect of over 50% in size
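OD600 was taken as the measure of yeast growth restored by compound in an NS1-expressing S. cerevisiae strain. Cells had been washed out of glucose medium and diluted 1:100 into galactose -URA medium, pH 6.0.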
Numbers without * were called inactive; i = inactive; u = inconclusive; x = not tested or not shown; + = active, no number; [ ] = another dose, or the depositor's remark. Hits are enriched below; roughly 21% of the tested compounds scored in any of these assays. Unless noted, calls come from the whole dose curve; as a rule, active = well fitted curve in the direction sought with a large enough effect; inconclusive = small, poorly fitted or top-dose-only effect, or another doubt; inactive = no such curve, though single readings can be large; an effect the other way counts as inactive or inconclusive.

SMILES | Pf growth 48h | Shiga toxin inh | FBPA Giardia inh | CHX counter | Pf growth 96h | NS1 function inh
CCc1ccc(CN(C)C(=O)c2cccc(S(=O)(=O)Nc3ccccc3OC)c2)cc1 | 10µM* | x | x | x | u | x
Cc1ccc(C2(C)NC(=O)N(CC(=O)N3c4ccccc4NC(=O)CC3C)C2=O)cc1 (centres undefined) | -19% | x | x | x | u | x
O=C(CCc1ccccc1)NC1CCS(=O)(=O)C1 (centres undefined) | 5% | x | x | x | 45% | x
CC1CC=CC2C1C(=O)N(Cc1ccccc1)C2c1ccc(-c2ccc(N(C)C)cc2)cc1F (centres undefined) | x | 2 | -1% | 8 | x | x
COc1ccccc1NC(=O)NNC(=O)COc1ccc2ccccc2c1 | 7% | -38 | x | 24* | -8% | -2%
S=C1NC2(CCCC2)N=C1c1ccccc1 | 7% | 39 | 1% | 21* | 0% | x
O=c1[nH]c2cc(Cl)c(O)cc2o1 | x | 10 | -6% | -1 | x | x
Cn1c(SCC(=O)N2c3ccccc3Sc3ccccc32)nc2ccccc21 | u | -10 | 1% | 1 | u | 30%
Cn1cccc1C(=O)N1CCC2(CC1)CCN(c1cccc(-c3ccccc3)c1)CC2 | x | x | -5% | x | x | x
CCC1=Nc2cc(C(=O)NCc3ccco3)ccc2Sc2ccc(Cl)cc21 | 1.5µM* | -3 | -8% | 3 | 39% | 16%
COC(=O)c1ccc(CSc2nnc(N)s2)cc1 | 58% | 73 | 0% | 21* | 36% | -13%
Cc1cc(NC(=O)c2cc(-c3ccc(OC(C)C)cc3)nc3ccccc23)no1 | u | 39 | 3% | 20* | -13% | -7%
O=C(Cn1ncn2nc(-c3ccccc3)cc2c1=O)NCc1ccccn1 | 43% | 9 | x | -7 | -17% | 0%
CC(C)c1ccc(N(C(=O)c2csnn2)C(C(=O)NC2CCCC2)c2cccnc2)cc1 (centres undefined) | u | -5 | -5% | -5 | u | -15%
COc1ccc(-n2nc3cc(C)c(NC(=O)C(C)C)cc3n2)cc1 | 206% | 69* | 0% | 36* | u | 1%
CC1CC1c1ccc(/C=C(\C#N)C(=O)Nc2ccccc2Cl)o1 (centres undefined) | 51% | 30* | -3% | 52* | 48% | -15%
Cc1nn(C)cc1C1Nc2ccccc2C(=O)N1O (centres undefined) | -2% | 43 | -25% | 7 | -13% | 3%
Cn1c(=O)c([N+](=O)[O-])c(NCC2CCCO2)c2ccccc21 (centres undefined) | 49% | -12 | -2% | -1 | 88% | -2%
O=c1c2c(nc3cc(-c4ccccc4)[nH]n13)CCS2 | 49% | 75* | -19% | 43* | 272% | 0%
COc1cc(OC)cc(C(=O)Nc2ccc(C(=O)NCC3CCCO3)cc2)c1 (centres undefined) | u | -10 | 7% | -1 | u | 2%
COc1ccc(CSc2nnc(C)s2)cc1F | 94% | 73* | 0% | 16* | u | x
Cc1cc(C)cc(Oc2coc3cc(O)ccc3c2=O)c1 | 21% | x | -11% | 5 | u | -1%
COc1ccc(C(=O)/C=C/C(=O)N(CC(=O)NC2CCCCC2)Cc2ccc(F)cc2)c(O)c1 | 9.3µM* | -4 | 2% | -1 | 2.3µM* | 3%
Cc1nc2sccn2c(=O)c1S(=O)(=O)Nc1ccc(N2CCN(S(C)(=O)=O)CC2)cc1 | -21% | -16 | -12% | -9 | u | u
COc1ccc(-c2cc(-c3nnc(COC(=O)c4ccncc4)o3)c3ccccc3n2)cc1OC | 12µM* | -18 | 1% | 12 | u | x
SMILES | Pf growth 48h | Shiga toxin inh | FBPA Giardia inh | CHX counter | Pf growth 96h | NS1 function inh
C/C(=N\NC(=O)c1ccncc1)c1ccc(NC(=O)c2ccc(Cl)cc2)cc1 | -20% | 97* | 3% | 57* | 47% | 9%
CC1CCC2(CC1)NC(=O)N(NC(=O)c1cc3ccccc3o1)C2=O (centres undefined) | 12% | x | x | x | -5% | x
Nn1c(SCC(=O)N2CCOCC2)nnc1C1CC1 | 1% | -17 | 3% | -2 | 9% | -4%
COCC(=O)N1CCC2(CCCN(c3ncccn3)C2)CC1 | x | x | 0% | x | x | x
CCCc1nc2ccc(Br)cc2c(=O)n1-c1ccc([N+](=O)[O-])c(C(F)(F)F)c1 | 12µM* | 20 | -6% | 10 | 34% | 0%
O=C(NCCC1=CCCCC1)C(=O)NCc1ccncc1 | -6% | -6 | 2% | 2 | 5% | -4%
CCCn1c(SCC(=O)NC(=O)NC(C)(C)C)n[nH]c1=O | 0% | -11 | 2% | -9 | 1% | x
CN(C(=S)NC(=O)c1ccc(Cl)cc1)C1CCCCC1 | u | 72* | 18% | 50* | 10µM* | 3%
Cc1cc(=O)[nH]c(/N=C(\N)Nc2ccc(Cl)cc2)n1 | x | x | x | x | x | -1%
Cc1cccc(C(=O)NC(=S)NNC(=O)c2cccs2)c1 | -26% | 25* | u | 12 | u | -70%
CCC(=O)N1CCn2c1nc1ccccc12 | 23% | -17 | 4% | -1 | 69% | 1%
Nc1ccccc1N=c1ssnc1Cl | u | 55* | u | 19 | -59% | x
O=C(CCCc1ccccc1)Nc1cccc([N+](=O)[O-])c1 | 75% | x | -4% | 44* | 57% | -42%
CC(C)(C)CN1C(N)=NC[C@@H]1Cc1ccc(O)cc1 | u | -7 | 10% | -2 | u | 0%
CCCCn1c(N)c(N(C)C(=O)c2cn(-c3ccccc3)nc2-c2ccccc2)c(=O)[nH]c1=O | -29% | x | x | x | u | x
CCOC(=O)N1CCN(CC(=O)Nc2ccc(Oc3ccccc3)cc2)CC1 | 7.4µM* | -15 | 0% | -4 | x | -47%
Cc1cccn2c(=O)c(C(=O)NC3CCCCC3)c(O)nc12 | u | 11 | 3% | 12 | u | -40%
Cc1n[nH]c(=O)[nH]c1=O | x | x | 0%[21.7 µM] | x | x | x
O=c1sc2ccccc2n1CCCOc1ccccc1 | 57% | 119* | x | 42* | 176% | -31%
O=C(c1cc2cc(F)ccc2[nH]1)N1CCc2ccccc2C1 | u | 65* | 0% | 20* | u | -16%
Cc1cccc(N2CCN(C(=O)c3ccc(CS(=O)(=O)c4ccccc4C)o3)CC2C)c1 (centres undefined) | 13µM* | 15 | -6% | -5 | 170% | -9%
O=C(N/N=C/c1ccccn1)c1cc(-c2ccc3ccccc3c2)n[nH]1 | u | 32 | -18% | 12 | 38% | 14%
Cc1ccc(C(=O)OCn2nnc3ccccc3c2=O)cc1[N+](=O)[O-] | 14% | -10 | 1% | 8 | 2.6µM* | x
COc1cccc(CC(CC(=O)O)C(=O)Nc2cc(C)ccc2C)c1 (centres undefined) | -9% | -12 | 8% | -1 | 33% | -10%
CC(C)C(c1nnnn1C(C)(C)C)N1CCOCC1 (centres undefined) | 9% | 5 | 5% | 0 | 11% | 12%
